Test results taken from the supplement of paper PMC10849652.
The full data set covers some 7,900 targets. This sample favours those with a hit. About 0.6% of all pairs of compound and target were hits.

Key:
Test in all cases: log2 fold change, soluble protein after heating vs DMSO (PISA); higher = thermal stabilisation; K562 cells, 10 uM, 30 min; active = over 0.2 and 3.5 SD of the protein, either way, in both replicates (recomputed)
[1] = compound: C1COCCN1CCN2C3=CC=CC=C3N=C2NC(=O)C4=CC(=CC=C4)[N+](=O)[O-] [IRAK-1-4 Inhibitor I]
Summary of the method: (§1)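 K562 cells at 2×10^6 cells/mL were given 10 μM compound for 30 min. Aliquots then went through 3 min of heating across 48°C-58°C, were pooled, and were extracted in PBS with 0.5% NP-40 at 4°C, and the supernatant after 21,000xg for 90 min was quantified by TMTpro 16plex LC-MS/MS with channel sums equalised. Thermal stability relative to control samples, from duplicates, is given as log2 fold change.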

[2] = compound: C=CC(=O)N1CCC[C@@H](n2nc(-c3ccc(Oc4ccccc4)cc3)c3c(N)ncnc32)C1 [ibrutinib]
Summary of the method: as §1

[3] = compound: CC(=O)c1cnc2ccc(-c3cc(Cl)c(O)c(Cl)c3)nc2c1N[C@H]1CC[C@H](CN(C)C)CC1
Summary of the method: as §1

[4] = compound: CC(C)(C)Cn1c(N)nc2ccc(-c3[nH]c(C(C)(C)C)nc3-c3ccc(F)cc3)nc21 [ralimetinib]
Summary of the method: as §1

[5] = compound: CC(C)(O)CC(=O)NCCn1ccc2ncnc(Nc3ccc(Oc4cccc(C(F)(F)F)c4)c(Cl)c3)c21
Summary of the method: as §1

[6] = compound: CC(C)C1=C2N=C(C=C(N2N=C1)NCC3=CC=CC=C3)NCCCCCCN
Summary of the method: as §1

[7] = compound: CC(C)C[C@@H](C=O)NC(=O)[C@H](CC(C)C)NC(=O)[C@H](CC(C)C)NC(=O)OCc1ccccc1
Summary of the method: as §1

[8] = compound: CC(C)N(C[C@H]1O[C@@H](n2cnc3c(N)ncnc32)[C@H](O)[C@@H]1O)[C@H]1C[C@@H](CCc2nc3cc(C(C)(C)C)ccc3[nH]2)C1 [pinometostat]
Summary of the method: as §1

[9] = compound: CC1=C(C(CC(=O)N1)C2=CC=C(C=C2)C(F)(F)F)C(=O)NC3=C(C=C4C(=C3)C=NN4)F
Summary of the method: as §1

[10] = compound: CC1=C(C2=C(C=C1)C(=O)C3=CC=CC=C3N2CCCN)C
Summary of the method: as §1

[11] = compound: CC1=C(C=C(C=C1)NC(=O)C2=CC(=CC=C2)C(C)(C)C#N)NC3=CC4=C(C=C3)N=CN(C4=O)C
Summary of the method: as §1

[12] = compound: CC1=C(C=C(C=C1)NC(=O)C2=CC(=CC=C2)N(C)C)NC(=O)C3=CC=C(C=C3)O
Summary of the method: as §1

[13] = compound: CC1=CC=C(C=C1)SC2=C3C=C(SC3=CN=C2)C(=O)N
Summary of the method: as §1

[14] = compound: CC1=NC(=CC=C1)C2=C(N=C(N2)C(C)(C)C)C3=CC4=NC=CN=C4C=C3
Summary of the method: as §1

[15] = compound: CCCCN(Cc1ccc(C(=O)NO)cc1)C(=O)Nc1ccccc1 [Nexturastat A]
Summary of the method: as §1

[16] = compound: CCCS(=O)(=O)Nc1ccc(F)c(C(=O)c2c[nH]c3ncc(-c4ccc(Cl)cc4)cc23)c1F [vemurafenib]
Summary of the method: as §1

[17] = compound: CCCS(=O)(=O)Nc1ccc(F)c(C(=O)c2c[nH]c3ncc(Cl)cc23)c1F
Summary of the method: as §1

[18] = compound: CCCc1cc(C)[nH]c(=O)c1CNC(=O)c1cc(-c2ccnc(N3CCN(C)CC3)c2)cc2c1cnn2C(C)C
Summary of the method: as §1

[19] = compound: CCN(CC)Cc1ccc2cc(COC(=O)Nc3ccc(C(=O)NO)cc3)ccc2c1 [givinostat]
Summary of the method: as §1

[20] = compound: CCN(CCCOc1ccc2c(Nc3cc(CC(=O)Nc4cccc(F)c4)[nH]n3)ncnc2c1)CCOP(=O)(O)O [barasertib]
Summary of the method: as §1

Measured: log2 fold change

EEF1A1 (UniProt P68104)
inactive: [1] 0.133 | [2] 0.121 | [3] 0.05 | [4] 0.133 | [5] -0.052 | [6] -0.037 | [7] -0.019 | [8] -0.028 | [9] 0.01 | [10] -0.178 | [11] -0.069 | [12] -0.068 | [13] 0 | [14] 0.052 | [15] 0.086 | [16] 0.031 | [17] 0.022 | [18] 0.089 | [19] -0.044 | [20] 0.052

CUX1 isoform 2 (UniProt Q13948)
inactive: [1] 0.042 | [2] 0.017 | [3] -0.032 | [4] 0.036 | [5] -0.101 | [6] 0.045 | [7] 0.042 | [8] 0.055 | [9] 0.013 | [10] 0.049 | [11] -0.07 | [12] 0.007 | [13] -0.003 | [14] -0.031 | [15] 0.051 | [16] 0.074 | [17] 0.077 | [18] -0.011 | [19] -0.049 | [20] 0.038

DAG1 (UniProt Q14118)
inactive: [1] -0.019 | [2] -0.024 | [3] -0.029 | [4] -0.076 | [5] 0.003 | [6] 0.169 | [7] 0.008 | [8] 0.04 | [9] -0.008 | [10] 0.067 | [11] -0.053 | [12] -0.019 | [13] -0.013 | [14] 0.001 | [15] -0.005 | [16] 0.005 | [17] -0.06 | [18] -0.028 | [19] 0.019 | [20] 0.011

DNAH11 (UniProt Q96DT5)
UniProt Q96DT5, sequence (Q96DT5 whole entry, looked up): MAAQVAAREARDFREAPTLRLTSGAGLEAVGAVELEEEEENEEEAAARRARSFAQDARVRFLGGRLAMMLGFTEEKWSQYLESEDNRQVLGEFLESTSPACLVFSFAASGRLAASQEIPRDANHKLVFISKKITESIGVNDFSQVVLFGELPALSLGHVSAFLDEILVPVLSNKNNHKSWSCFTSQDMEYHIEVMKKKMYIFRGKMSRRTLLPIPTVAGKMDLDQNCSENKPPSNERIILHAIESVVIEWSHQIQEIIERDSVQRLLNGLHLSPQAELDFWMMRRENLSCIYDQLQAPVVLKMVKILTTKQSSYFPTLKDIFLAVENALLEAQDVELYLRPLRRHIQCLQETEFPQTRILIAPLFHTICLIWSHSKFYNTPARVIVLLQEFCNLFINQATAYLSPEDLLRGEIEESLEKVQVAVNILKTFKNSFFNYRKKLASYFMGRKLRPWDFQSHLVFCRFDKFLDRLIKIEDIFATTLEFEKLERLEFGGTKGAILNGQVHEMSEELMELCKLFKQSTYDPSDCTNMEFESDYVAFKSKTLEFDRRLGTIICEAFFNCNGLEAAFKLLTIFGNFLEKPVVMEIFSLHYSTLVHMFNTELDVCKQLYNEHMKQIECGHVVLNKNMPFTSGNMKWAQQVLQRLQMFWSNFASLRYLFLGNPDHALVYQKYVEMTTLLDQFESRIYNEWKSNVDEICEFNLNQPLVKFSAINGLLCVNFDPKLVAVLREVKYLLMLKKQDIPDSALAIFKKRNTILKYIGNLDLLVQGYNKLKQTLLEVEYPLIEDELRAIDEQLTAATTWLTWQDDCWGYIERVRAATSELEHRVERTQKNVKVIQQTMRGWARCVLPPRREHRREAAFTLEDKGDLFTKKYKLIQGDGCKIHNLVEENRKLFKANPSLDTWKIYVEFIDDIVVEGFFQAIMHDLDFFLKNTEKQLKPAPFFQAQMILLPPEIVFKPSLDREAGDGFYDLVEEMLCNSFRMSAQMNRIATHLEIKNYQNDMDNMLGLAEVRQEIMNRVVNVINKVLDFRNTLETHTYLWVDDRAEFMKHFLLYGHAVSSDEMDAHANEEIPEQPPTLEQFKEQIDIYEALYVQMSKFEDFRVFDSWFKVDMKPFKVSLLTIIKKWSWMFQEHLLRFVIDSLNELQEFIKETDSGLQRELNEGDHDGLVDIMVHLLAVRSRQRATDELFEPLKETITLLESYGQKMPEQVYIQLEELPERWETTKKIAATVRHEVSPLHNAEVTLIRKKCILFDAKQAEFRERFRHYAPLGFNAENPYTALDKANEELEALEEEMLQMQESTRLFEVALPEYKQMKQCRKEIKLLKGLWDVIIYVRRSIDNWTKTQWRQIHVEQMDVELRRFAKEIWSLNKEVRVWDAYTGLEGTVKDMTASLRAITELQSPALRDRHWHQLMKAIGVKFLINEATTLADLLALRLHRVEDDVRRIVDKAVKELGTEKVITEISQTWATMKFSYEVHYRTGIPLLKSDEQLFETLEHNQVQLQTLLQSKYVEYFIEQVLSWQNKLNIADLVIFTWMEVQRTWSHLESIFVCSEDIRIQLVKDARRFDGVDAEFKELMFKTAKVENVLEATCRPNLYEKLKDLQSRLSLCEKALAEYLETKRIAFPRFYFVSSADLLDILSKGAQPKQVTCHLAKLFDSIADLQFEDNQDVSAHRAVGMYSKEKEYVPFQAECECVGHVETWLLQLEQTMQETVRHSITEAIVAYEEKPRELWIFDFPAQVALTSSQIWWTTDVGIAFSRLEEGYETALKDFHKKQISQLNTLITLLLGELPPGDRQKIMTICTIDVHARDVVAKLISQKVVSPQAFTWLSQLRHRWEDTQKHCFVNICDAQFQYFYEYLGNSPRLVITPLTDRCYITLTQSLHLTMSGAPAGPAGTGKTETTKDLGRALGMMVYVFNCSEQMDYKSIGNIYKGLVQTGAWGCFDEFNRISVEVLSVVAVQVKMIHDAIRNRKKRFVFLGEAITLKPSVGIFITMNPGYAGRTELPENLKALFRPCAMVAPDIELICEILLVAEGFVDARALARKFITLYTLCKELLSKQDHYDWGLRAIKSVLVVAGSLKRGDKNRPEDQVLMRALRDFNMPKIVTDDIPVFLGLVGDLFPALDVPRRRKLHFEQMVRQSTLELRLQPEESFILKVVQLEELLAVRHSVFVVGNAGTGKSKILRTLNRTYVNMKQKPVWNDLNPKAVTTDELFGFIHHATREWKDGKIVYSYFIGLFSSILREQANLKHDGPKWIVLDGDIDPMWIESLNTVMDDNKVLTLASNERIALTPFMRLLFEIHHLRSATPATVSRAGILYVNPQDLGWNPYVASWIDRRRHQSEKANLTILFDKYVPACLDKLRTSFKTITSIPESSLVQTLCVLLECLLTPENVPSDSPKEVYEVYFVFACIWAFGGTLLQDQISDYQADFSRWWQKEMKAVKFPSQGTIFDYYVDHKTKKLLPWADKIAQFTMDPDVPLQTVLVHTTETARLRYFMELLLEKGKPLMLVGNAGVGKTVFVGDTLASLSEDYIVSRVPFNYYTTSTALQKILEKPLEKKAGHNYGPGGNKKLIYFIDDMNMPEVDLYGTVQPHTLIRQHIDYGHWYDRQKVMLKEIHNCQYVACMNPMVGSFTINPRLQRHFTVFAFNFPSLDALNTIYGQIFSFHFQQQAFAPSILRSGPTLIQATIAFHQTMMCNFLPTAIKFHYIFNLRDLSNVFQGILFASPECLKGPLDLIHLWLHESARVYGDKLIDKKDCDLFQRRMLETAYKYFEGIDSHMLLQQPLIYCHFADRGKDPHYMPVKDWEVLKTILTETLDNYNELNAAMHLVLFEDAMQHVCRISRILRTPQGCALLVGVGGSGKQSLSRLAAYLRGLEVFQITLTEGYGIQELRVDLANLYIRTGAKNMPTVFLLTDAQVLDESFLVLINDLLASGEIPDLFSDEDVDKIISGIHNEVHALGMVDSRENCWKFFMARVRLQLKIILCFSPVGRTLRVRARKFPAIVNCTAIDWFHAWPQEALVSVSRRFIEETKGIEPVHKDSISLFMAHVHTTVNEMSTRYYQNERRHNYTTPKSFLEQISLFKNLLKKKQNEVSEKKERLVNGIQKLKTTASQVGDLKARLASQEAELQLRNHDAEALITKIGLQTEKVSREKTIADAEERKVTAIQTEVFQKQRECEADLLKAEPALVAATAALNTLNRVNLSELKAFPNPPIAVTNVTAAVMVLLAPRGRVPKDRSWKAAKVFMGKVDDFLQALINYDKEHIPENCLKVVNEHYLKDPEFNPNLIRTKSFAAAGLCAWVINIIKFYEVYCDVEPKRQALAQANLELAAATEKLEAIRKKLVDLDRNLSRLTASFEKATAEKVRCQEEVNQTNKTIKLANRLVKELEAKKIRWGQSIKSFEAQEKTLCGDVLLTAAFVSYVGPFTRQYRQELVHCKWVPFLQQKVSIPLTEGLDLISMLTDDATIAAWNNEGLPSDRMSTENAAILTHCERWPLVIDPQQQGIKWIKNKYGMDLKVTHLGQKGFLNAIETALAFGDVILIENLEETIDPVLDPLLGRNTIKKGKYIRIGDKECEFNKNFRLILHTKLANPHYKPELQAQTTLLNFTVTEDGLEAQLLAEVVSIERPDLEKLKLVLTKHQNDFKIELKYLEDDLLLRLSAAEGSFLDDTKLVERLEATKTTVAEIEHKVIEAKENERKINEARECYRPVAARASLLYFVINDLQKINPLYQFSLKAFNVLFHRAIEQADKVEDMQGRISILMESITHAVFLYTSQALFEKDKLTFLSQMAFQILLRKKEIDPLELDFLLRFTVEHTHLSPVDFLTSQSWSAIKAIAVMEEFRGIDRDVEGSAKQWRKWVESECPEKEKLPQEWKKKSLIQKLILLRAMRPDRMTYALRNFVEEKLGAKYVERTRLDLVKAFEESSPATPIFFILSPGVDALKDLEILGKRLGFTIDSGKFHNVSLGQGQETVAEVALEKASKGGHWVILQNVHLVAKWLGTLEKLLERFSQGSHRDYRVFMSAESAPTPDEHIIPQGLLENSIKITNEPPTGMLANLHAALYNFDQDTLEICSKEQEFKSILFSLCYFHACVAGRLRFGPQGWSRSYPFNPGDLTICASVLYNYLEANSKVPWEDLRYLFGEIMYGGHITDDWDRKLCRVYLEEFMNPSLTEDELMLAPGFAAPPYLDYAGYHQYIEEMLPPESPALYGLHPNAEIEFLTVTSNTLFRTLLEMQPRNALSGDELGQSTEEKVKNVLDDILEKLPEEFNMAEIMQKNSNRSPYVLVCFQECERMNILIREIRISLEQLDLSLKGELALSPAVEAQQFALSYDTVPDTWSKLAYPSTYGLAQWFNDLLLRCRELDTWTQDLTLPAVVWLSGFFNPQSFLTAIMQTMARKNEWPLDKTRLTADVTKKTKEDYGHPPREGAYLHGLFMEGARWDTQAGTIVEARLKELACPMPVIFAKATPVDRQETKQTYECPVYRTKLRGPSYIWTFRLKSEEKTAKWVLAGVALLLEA
inactive: [1] 0.038 | [2] 0.103 | [3] 0.126 | [4] -0.285 | [5] 0.047 | [6] -0.001 | [7] 0.041 | [8] -0.019 | [9] -0.012 | [10] -0.137 | [11] -0.109 | [12] 0.064 | [13] -0.13 | [14] 0.044 | [15] -0.007 | [16] 0.199 | [17] -0.15 | [18] 0.17 | [19] 0.111 | [20] -0.051

DHRS7B (UniProt Q6IAN0)
UniProt Q6IAN0, sequence (Q6IAN0 whole entry, looked up): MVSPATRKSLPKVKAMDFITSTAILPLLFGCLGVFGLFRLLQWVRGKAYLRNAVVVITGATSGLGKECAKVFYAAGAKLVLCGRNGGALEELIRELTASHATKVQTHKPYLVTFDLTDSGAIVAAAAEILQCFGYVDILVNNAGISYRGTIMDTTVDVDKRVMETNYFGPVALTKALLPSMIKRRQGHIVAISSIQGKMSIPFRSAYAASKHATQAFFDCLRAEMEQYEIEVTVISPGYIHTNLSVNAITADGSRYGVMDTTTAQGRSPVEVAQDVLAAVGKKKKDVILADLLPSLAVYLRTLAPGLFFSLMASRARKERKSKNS
inactive: [1] 0.027 | [2] -0.017 | [3] -0.063 | [4] 0.23 | [5] 0.055 | [6] 0.115 | [7] -0.113 | [8] -0.055 | [9] -0.049 | [10] -0.003 | [11] -0.008 | [12] -0.066 | [13] -0.049 | [14] -0.001 | [15] 0.003 | [16] 0.066 | [17] 0.06 | [18] 0.04 | [19] -0.029 | [20] -0.004

DHRS1 (UniProt Q96LJ7)
inactive: [1] 0.037 | [2] 0.105 | [3] 0.045 | [4] 0.014 | [5] 0 | [6] 0.614 | [7] 0.21 | [8] -0.087 | [9] 0.003 | [10] 0.071 | [11] 0.357 | [12] -0.143 | [13] -0.166 | [14] -0.202 | [15] 0.096 | [16] 0.29 | [17] -0.079 | [18] 0.088 | [19] 0.068 | [20] -0.05

DYRK1A isoform 2 (UniProt Q13627)
inactive: [1] -0.001 | [2] -0.009 | [4] -0.046 | [5] -0.042 | [6] -0.254 | [7] 0.064 | [8] 0.055 | [9] -0.014 | [10] 0.144 | [11] -0.025 | [12] 0.061 | [13] 0.003 | [14] -0.005 | [15] -0.032 | [16] -0.021 | [17] -0.024 | [18] -0.019 | [19] 0.038 | [20] 0.004
active: [3] -0.358

DTWD2 (UniProt Q8NBA8)
inactive: [1] 0.094 | [2] 0.001 | [3] 0.009 | [4] 0.092 | [5] -0.07 | [6] -0.179 | [7] 0.003 | [8] 0.082 | [9] 0.031 | [10] -0.004 | [11] 0.019 | [12] -0.025 | [13] 0.197 | [14] -0.048 | [15] 0.009 | [16] -0.079 | [17] 0.043 | [18] -0.006 | [19] -0.139 | [20] 0.056

DHCR24 (UniProt Q15392)
inactive: [1] -0.036 | [2] 0.02 | [3] 0.157 | [4] 0.04 | [5] 0.041 | [7] 0.022 | [8] 0.05 | [9] -0.104 | [10] 0.212 | [11] 0.248 | [12] 0.01 | [13] -0.003 | [14] -0.043 | [15] 0.004 | [16] -0.114 | [17] -0.012 | [18] 0.434 | [20] 0.088
active: [6] 1.14 | [19] 1.21

DBR1 (UniProt Q9UK59)
inactive: [1] -0.04 | [2] 0.02 | [3] -0.043 | [4] 0.037 | [5] 0.006 | [6] 0.032 | [7] -0.026 | [8] -0.012 | [9] 0.065 | [10] 0.114 | [11] -0.005 | [12] 0.028 | [13] 0.007 | [14] 0.049 | [15] -0.007 | [16] 0.024 | [17] 0.037 | [18] -0.033 | [19] -0.16 | [20] -0.022

DIP2A (UniProt Q14689)
inactive: [1] -0.036 | [2] 0.053 | [3] -0.06 | [4] 0.102 | [5] 0.003 | [6] -0.023 | [7] 0.118 | [8] 0.064 | [9] 0.084 | [10] 0.018 | [11] 0.032 | [12] -0.013 | [13] -0.007 | [14] 0.07 | [15] -0.119 | [16] 0.05 | [17] -0.009 | [18] 0.336 | [19] -0.05 | [20] 0.118

EDC4 (UniProt Q6P2E9)
inactive: [1] -0.041 | [2] -0.001 | [4] 0.019 | [5] 0.007 | [6] -0.181 | [7] 0.022 | [8] 0.05 | [9] -0.016 | [10] -0.032 | [11] 0.004 | [12] -0.048 | [13] -0.022 | [14] -0.035 | [15] 0.022 | [16] 0.035 | [17] 0.03 | [18] 0.029 | [19] 0.031 | [20] 0.057
active: [3] -0.387

DBT (UniProt P11182)
inactive: [1] -0.004 | [2] 0.019 | [3] 0.021 | [4] 0.109 | [5] 0.006 | [6] 0.027 | [7] 0.023 | [8] 0.002 | [9] 0.015 | [11] 0.001 | [12] -0.017 | [13] 0.01 | [14] -0.015 | [15] 0.024 | [16] -0.011 | [17] 0.015 | [18] -0.042 | [19] 0.005 | [20] -0.033
active: [10] 0.352

DOHH (UniProt Q9BU89)
UniProt Q9BU89, sequence (Q9BU89 whole entry, looked up): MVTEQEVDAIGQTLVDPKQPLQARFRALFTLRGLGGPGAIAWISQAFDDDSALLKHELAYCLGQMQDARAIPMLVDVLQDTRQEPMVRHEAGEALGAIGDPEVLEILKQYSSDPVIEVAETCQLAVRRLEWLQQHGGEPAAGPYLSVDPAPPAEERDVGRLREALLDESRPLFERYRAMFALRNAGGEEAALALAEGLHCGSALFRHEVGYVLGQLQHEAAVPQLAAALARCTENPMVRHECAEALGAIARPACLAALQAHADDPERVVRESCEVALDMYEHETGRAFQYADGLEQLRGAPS
inactive: [1] 0.127 | [2] 0.137 | [3] 0.103 | [4] 0.004 | [5] 0.244 | [6] 0.045 | [7] -0.106 | [8] 0.011 | [9] 0.02 | [10] 0.189 | [11] 0.083 | [12] -0.069 | [13] 0.084 | [14] -0.091 | [15] -0.144 | [16] 0.001 | [17] -0.059 | [18] -0.063 | [19] -0.068 | [20] -0.274

EHD2 (UniProt Q9NZN4)
inactive: [1] 0.009 | [2] 0.008 | [3] -0.038 | [4] 0.003 | [5] -0.033 | [6] 0.002 | [7] 0.036 | [8] -0.044 | [9] 0.003 | [10] 0.001 | [11] -0.037 | [12] -0.026 | [13] -0.007 | [14] 0.059 | [15] 0.003 | [16] 0.029 | [17] 0.007 | [18] -0.024 | [19] 0.024 | [20] 0.03

DHX40 (UniProt Q8IX18)
inactive: [1] 0.047 | [2] -0.04 | [3] -0.069 | [4] -0.036 | [5] -0.07 | [6] -0.075 | [7] -0.038 | [8] 0.047 | [9] 0.061 | [10] 0.096 | [11] 0.105 | [12] -0.047 | [13] 0.02 | [14] -0.027 | [15] 0.12 | [16] 0 | [17] 0.043 | [18] 0.025 | [19] 0.087 | [20] -0.002
